Structures are written as SMILES. The panel holds about 83,000 compounds, 20% with a hit somewhere; the sample as a whole holds those more often.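 Activity criterion: percent growth below 10, measured after cells in 96-well plates were exposed to a single compound concentration for 48 hours.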 Values without a mark were called inactive. Calls of active or inactive are those of the source.

This note sets out measurements from PubChem BioAssay (NCI).

The assay concerns SK-MEL-28 melanoma. Kind of assay: NCI-60 one-dose screen, 48 h (100 = growth as untreated, 0 = no growth, -100 = all killed). To be noted: 10 µM unless noted.
Take `O=C1C(Cl)=C(NCCCCCCNC2=C(Cl)C(=O)c3ccccc3C2=O)C(=O)c2ccccc21`: the growth is 111%.
The figure for `CCCC/C=C/[C@@H]1C[C@H]1CCO` is 98.1%; for `C=C(C)[C@@H]1CC[C@]2(CO)CC[C@]3(C)[C@H](CC[C@@H]4[C@@]5(C)CC[C@H](NCO)C(C)(C)[C@@H]5CC[C@]43C)[C@@H]12` it is -86.3% (active).
Take `Cc1cccc(/C=C/c2c(C(=O)/C=C/c3ccccc3)c(C)nc3ccccc23)c1`: the growth is -61.8% (active).
The figure for `Cc1ccc(-c2nc(N3CCCNCC3)c3oc(-c4ccc(C)cc4)nc3n2)cc1` is 89.8%.
To `Cc1sc2nc(NCCc3c[nH]c4ccc(Cl)cc34)[nH]c(=O)c2c1C` belongs 70.1%.
To `COc1ccc(OC)c(Nc2nnc(-c3ccc(O)c(OC)c3)o2)c1` belongs 108%.
In the case of `COc1ccccc1NC(=O)N=Nc1c(O)[nH]c2ccccc12`, the growth is 104%.
With `Nc1nc2ccccc2c2c1S(=O)(=O)c1ccc(Cl)cc1C2=O`, the growth is 34.5%.
The figure for `Nc1n[nH]c2cccc(C#Cc3cccc(C(=O)Nc4cc(C(F)(F)F)cc(C(F)(F)F)c4)c3)c12` is 62.1%; for `CS(=O)(=O)Nc1cc(-c2ccc3ncnc(Nc4ccc5c(cnn5Cc5ccc(F)cc5)c4)c3c2)cnc1Cl` it is 16.7%; for `Fc1cc2c(cc1Cl)N(c1ncnc3ccc(-c4ccc5n[nH]nc5c4)cc13)CC2` it is 86.9%.
`CCN1C(=S)N(c2ccccc2)C2NC(=S)N(/N=C/C=C/c3ccccc3OC)C21` (stereo not given): the growth was 47.8%.
To `O=c1c2cccc3c(N4CCCC4)ccc(c32)c2nc3ccccc3n12` belongs 90.9%.
`OB1OCc2cc(/C=C/c3cccc(C(F)(F)F)c3)ccc21`: the growth was 45.5%.
The figure for `O=C(/C=C/c1ccccc1)Nc1ncc(Cc2ccccc2Cl)s1` is 55.7%; for `CN(C)CCNC(=O)c1ccc(-c2nc3ccc4[nH]ncc4c3c3c2C2CCC3C2)cc1` (stereo not given) it is 46.6%; for `COC12C=C/C(=C(/C(=O)OCc3ccncc3)C(=O)CCCCCCCCC3(OC)C=C/C(=C(/C(=O)OCc4ccncc4)C(=O)CCCCCCCC1)O3)O2` it is -61.1% (active).
As to `O=C(/C=C/c1cccc(Cl)c1)c1cccc(OCCCOc2cccc(C(=O)/C=C/c3cccc(Cl)c3)c2)c1`, the growth is 108%.
In the case of `CCn1c(SCC(=O)N/N=C(\C)c2ccc(Cl)cc2)nc2c1c(=O)n(C)c(=O)n2C`, the growth is 111%.
The figure for `Cc1ccc(C[P+](c2ccccc2)(c2ccccc2)c2ccccc2)cc1` is 9.82% (active).
To `Clc1ccc2c(NC3CCC(N4CCOCC4)CC3)ccnc2c1` (stereo not given) belongs 97.3%; to `Cc1ccc(C2=Nc3c(N)ncnc3NC(c3cccc(Nc4ccnc5cc(C(F)(F)F)ccc45)c3)C2)cc1` (stereo not given), 52.3%.
The figure for `COc1ccc(-c2noc(C(=O)O)c2-c2cc(OC)c(OC)c(OC)c2)cc1` is 65.3%; for `CCOC(=O)c1nn(-c2ccc(S(N)(=O)=O)cc2)c2nc(C)cc(=O)n12` it is 119%.
For `CCSC(SCC)c1ccc(Cl)cc1`, the growth was 115%.
The figure for `CSc1nc2ccccc2cc1/C=C1/C=C(c2ccccc2)NC1=O` is 92.6%; for `COC1/C=C/OC2(C)Oc3c(C)c(O)c4c(O)c(c(/C=N/Nc5ccc([N+](=O)[O-])cc5[N+](=O)[O-])c(O)c4c3C2=O)NC(=O)C(C)=C/C=C/C(C)C(O)C(C)C(O)C(C)C(OC(C)=O)C1C` (stereo not given) it is 37.3%; for `O=C1C(Cl)=C(Nc2ccc(S(=O)(=O)N3CCOCC3)cc2)C(=O)c2ccccc21` it is 47.5%.
To `c1csc(-c2ccc(CNc3c4ccccc4nc4ccccc34)cc2)c1` belongs -86% (active).
To `Nc1ncc(-c2ccc3ncnc(Nc4cccc(Cl)c4)c3c2)cn1` belongs 63.8%; to `CCOC(=O)C#Cc1c(C(=O)OCC)nnn1Cc1ccc([N+](=O)[O-])cc1`, 87%.
Turning to `O=C(CSc1nc2ccc([N+](=O)[O-])cc2[nH]1)Nc1ccc([N+](=O)[O-])cc1`, the growth is 30.7%.
The figure for `CC(C)(Sc1cc(C(C)(C)C)c(OC(=O)CCCC(=O)O)c(C(C)(C)C)c1)Sc1cc(C(C)(C)C)c(OC(=O)CCCC(=O)O)c(C(C)(C)C)c1` is 24.9%.
Take `O=C(N(c1ccccc1)c1ccccc1)n1cc(I)c2nc(Cl)nc(Cl)c21`: the growth was 88.2%.
As to `NC(=O)CSc1oc(-c2ccccc2)nc1S(=O)(=O)c1ccc(Br)cc1`, the growth is 87.7%.
The figure for `COc1ccc(/C=C/C(=O)c2cc3c(N)c(C(=O)Nc4cccc5ccccc45)sc3nc2C)cc1` is 64.9%; for `Nc1ncnc2c1c(-c1cccc(Cl)c1)nn2CC(=O)N1CCOCC1` it is 105%.
In the case of `CC(=O)O[C@H]1CC2CCC3C(CC[C@@]4(C)C3C[C@H]([N+]3(C)CCCCC3)[C@@H]4OC(C)=O)[C@@]2(C)C[C@@H]1N1CCCCC1` (stereo not given in full), the growth is 108%.
Consider `c1ccc(Cn2cc3c(c2)-c2oncc2CC3)cc1`, for which the growth is 53.9%.
